Assay results as given in PubChem BioAssay (NCI).
This is part of a sample that, as a whole, favours compounds with a hit. Of some 83,000 tested, about 20% had one in any assay.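 Values shown are percent growth following 48 h exposure of cells in 96-well plates to a single concentration of compound; below 10 was considered active.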 Calls of active or inactive are those of the source.

Experiments:
Assay in all cases: NCI-60 one-dose screen, 48 h (100 = growth as untreated, 0 = no growth, -100 = all killed)
Settings in all cases: 10 µM
SK-MEL-2 melanoma = tested on: SK-MEL-2 melanoma
EKVX NSCLC = tested on: EKVX NSCLC
SN12C renal = tested on: SN12C renal
UO-31 renal = tested on: UO-31 renal
TK-10 renal = tested on: TK-10 renal
ACHN renal = tested on: ACHN renal
CAKI-1 renal = tested on: CAKI-1 renal
A498 renal = tested on: A498 renal
CCRF-CEM leukemia = tested on: CCRF-CEM leukemia
RPMI-8226 leukemia = tested on: RPMI-8226 leukemia
OVCAR-8 ovarian = tested on: OVCAR-8 ovarian
OVCAR-5 ovarian = tested on: OVCAR-5 ovarian
OVCAR-4 ovarian = tested on: OVCAR-4 ovarian
SK-OV-3 ovarian = tested on: SK-OV-3 ovarian
IGROV1 ovarian = tested on: IGROV1 ovarian
OVCAR-3 ovarian = tested on: OVCAR-3 ovarian
HS 578T breast = tested on: HS 578T breast
NCI/ADR-RES ovarian = tested on: NCI/ADR-RES ovarian
SR leukemia = tested on: SR leukemia

Measured: growth

CNC(=O)c1cccc(N2CCc3c2ccc(NC(=O)Nc2ccc(N4CCN(C)CC4)c(C(F)(F)F)c2)c3F)c1
inactive: A498 renal 39.3% | SK-OV-3 ovarian 45.3%
active: SK-MEL-2 melanoma -53.2% | EKVX NSCLC -87% | SN12C renal -91.5% | UO-31 renal -100% | TK-10 renal -94.7% | ACHN renal -100% | CAKI-1 renal -81.5% | CCRF-CEM leukemia -42.1% | RPMI-8226 leukemia -41.1% | OVCAR-8 ovarian -83.4% | OVCAR-5 ovarian -85.1% | OVCAR-4 ovarian -86.1% | IGROV1 ovarian -91.7% | OVCAR-3 ovarian -80% | HS 578T breast -1.44% | NCI/ADR-RES ovarian -79.2%

Cc1ccc(NC(=O)c2ccc(-n3c(=O)[nH]c4ccccc4c3=O)cc2)cc1
active: UO-31 renal -16.8%
inactive: SK-MEL-2 melanoma 97.8% | EKVX NSCLC 84.8% | SN12C renal 69.4% | TK-10 renal 96.3% | ACHN renal 68.3% | CAKI-1 renal 88.4% | A498 renal 107% | CCRF-CEM leukemia 60.7% | RPMI-8226 leukemia 133% | OVCAR-8 ovarian 52.9% | OVCAR-5 ovarian 106% | OVCAR-4 ovarian 98.8% | SK-OV-3 ovarian 82.5% | IGROV1 ovarian 103% | OVCAR-3 ovarian 90.5% | HS 578T breast 78.3%

CN1CCN(c2ccc(Nc3nc(NCCCNC(=O)C4CCCCC4)c4sccc4n3)cc2)CC1
active: RPMI-8226 leukemia -12.3%
inactive: SK-MEL-2 melanoma 102% | EKVX NSCLC 67.3% | SN12C renal 70.6% | UO-31 renal 62.4% | TK-10 renal 99.4% | ACHN renal 36.2% | CAKI-1 renal 57.2% | A498 renal 144% | CCRF-CEM leukemia 18% | OVCAR-8 ovarian 57.5% | OVCAR-5 ovarian 67.3% | OVCAR-4 ovarian 48.9% | SK-OV-3 ovarian 98% | IGROV1 ovarian 76.9% | OVCAR-3 ovarian 33.4% | HS 578T breast 42.9% | NCI/ADR-RES ovarian 74.3%

CO[C@H]1CSS[C@@H]1Cn1nc(-c2ccc(Oc3ccccc3)cc2)c2c(N)ncnc21
inactive: EKVX NSCLC 18% | SN12C renal 24.6% | UO-31 renal 17.7% | ACHN renal 10% | CAKI-1 renal 11.3% | A498 renal 92.8% | RPMI-8226 leukemia 36.4% | OVCAR-8 ovarian 48.2% | OVCAR-5 ovarian 28.5% | OVCAR-4 ovarian 50.2% | IGROV1 ovarian 29.4% | OVCAR-3 ovarian 61.2% | HS 578T breast 28.4% | NCI/ADR-RES ovarian 42.6%
active: SK-MEL-2 melanoma -34% | TK-10 renal 0.0625% | CCRF-CEM leukemia -16% | SK-OV-3 ovarian -1.28%

O=C(CS(=O)(=O)c1oc(-c2ccc(Cl)cc2)nc1S(=O)(=O)c1ccccc1)N1CCCC1
inactive: SK-MEL-2 melanoma 82.8% | EKVX NSCLC 74.9% | A498 renal 110% | SK-OV-3 ovarian 97.9% | IGROV1 ovarian 74.4% | HS 578T breast 60.2%
active: SN12C renal -26.2% | UO-31 renal -100% | TK-10 renal -94.5% | ACHN renal -100% | CAKI-1 renal -98.7% | CCRF-CEM leukemia -45% | RPMI-8226 leukemia -13.8% | OVCAR-8 ovarian -31.8% | OVCAR-5 ovarian -51.4% | OVCAR-4 ovarian -90.1% | OVCAR-3 ovarian -90.1% | NCI/ADR-RES ovarian 9.98%

Cc1ccc(-c2nc3ccc(C(=O)N=Nc4c(O)[nH]c5ccc(Cl)cc45)cc3[nH]2)cc1
inactive: SK-MEL-2 melanoma 57.3% | EKVX NSCLC 37.9% | SN12C renal 23% | UO-31 renal 72.4% | TK-10 renal 65.6% | ACHN renal 55.1% | CAKI-1 renal 58% | A498 renal 119% | RPMI-8226 leukemia 32.6% | OVCAR-5 ovarian 18.2% | SK-OV-3 ovarian 30.7% | IGROV1 ovarian 18.1% | NCI/ADR-RES ovarian 54.1%
active: CCRF-CEM leukemia -31.7% | OVCAR-8 ovarian -33.9% | OVCAR-4 ovarian -63.6% | OVCAR-3 ovarian -47.2% | HS 578T breast -0.441%

COc1ccc(C(C)=C(c2ccc(OCCCN(C)C)cc2)c2ccc(OCCCN(C)C)cc2)cc1
active: SK-MEL-2 melanoma -92.8% | EKVX NSCLC -85.1% | SN12C renal -94.2% | UO-31 renal -99.4% | TK-10 renal -97.7% | ACHN renal -100% | CAKI-1 renal -100% | A498 renal -85.2% | CCRF-CEM leukemia -81.2% | RPMI-8226 leukemia -66% | OVCAR-8 ovarian -92.6% | OVCAR-5 ovarian -100% | OVCAR-4 ovarian -94.6% | SK-OV-3 ovarian -99.5% | IGROV1 ovarian -91.1% | OVCAR-3 ovarian -81.3% | HS 578T breast -68.2% | NCI/ADR-RES ovarian -96.6%

COc1cc2c3c(n(CCCn4ccnc4)c(=O)c2cc1OC)-c1nc2c(cc1C3=O)OCO2
active: ACHN renal 3.67%
inactive: SK-MEL-2 melanoma 123% | EKVX NSCLC 91.6% | SN12C renal 19.7% | UO-31 renal 26.5% | TK-10 renal 110% | CAKI-1 renal 10.2% | A498 renal 118% | CCRF-CEM leukemia 18.5% | SR leukemia 13.8% | RPMI-8226 leukemia 44.3% | OVCAR-8 ovarian 43.6% | OVCAR-5 ovarian 57.2% | OVCAR-4 ovarian 80.9% | SK-OV-3 ovarian 18.3% | IGROV1 ovarian 56% | OVCAR-3 ovarian 48.5% | NCI/ADR-RES ovarian 84.2%

CCCCCc1ccc(S(=O)(=O)Nc2cc(-c3csc(N(C)C(C)=O)n3)ccc2N2CCN(C)CC2)cc1
inactive: SK-MEL-2 melanoma 24.2% | EKVX NSCLC 65.4% | SN12C renal 14.1% | UO-31 renal 33.1% | TK-10 renal 47.3% | ACHN renal 13.7% | CAKI-1 renal 38.9% | A498 renal 104% | OVCAR-8 ovarian 36% | OVCAR-5 ovarian 68% | OVCAR-4 ovarian 11.6% | SK-OV-3 ovarian 21.4% | IGROV1 ovarian 48% | OVCAR-3 ovarian 60.2% | HS 578T breast 28.7%
active: CCRF-CEM leukemia -27.5% | RPMI-8226 leukemia -9.26%

CC(=C(c1ccc(OCCN2CCCCCC2)cc1)c1ccc(OCCN2CCCCCC2)cc1)c1ccc(Cl)cc1
active: SK-MEL-2 melanoma -91.7% | EKVX NSCLC -89.3% | SN12C renal -92.4% | UO-31 renal -100% | TK-10 renal -98% | ACHN renal -100% | CAKI-1 renal -100% | A498 renal -90.9% | CCRF-CEM leukemia -61.5% | RPMI-8226 leukemia -63.6% | OVCAR-8 ovarian -95.3% | OVCAR-5 ovarian -100% | OVCAR-4 ovarian -96.3% | SK-OV-3 ovarian -100% | IGROV1 ovarian -94.1% | OVCAR-3 ovarian -92.6% | HS 578T breast -48% | NCI/ADR-RES ovarian -97.7%

COc1ccccc1NCc1ccc(CO)n1-c1ccc(C)cc1
inactive: SK-MEL-2 melanoma 104% | EKVX NSCLC 98.9% | SN12C renal 86.8% | UO-31 renal 60.3% | TK-10 renal 107% | ACHN renal 93.3% | CAKI-1 renal 79.9% | A498 renal 123% | CCRF-CEM leukemia 86.3% | RPMI-8226 leukemia 85.8% | OVCAR-8 ovarian 101% | OVCAR-5 ovarian 111% | OVCAR-4 ovarian 97.7% | SK-OV-3 ovarian 81.5% | IGROV1 ovarian 91.5% | OVCAR-3 ovarian 95.6% | HS 578T breast 98% | NCI/ADR-RES ovarian 95.9%

COC1CC(Cn2cc(COc3ccc4ccc(=O)oc4c3)nn2)C(OCc2ccccc2)C(OCc2ccccc2)C1OCc1ccccc1 (stereo not given)
inactive: SK-MEL-2 melanoma 114% | EKVX NSCLC 90.7% | SN12C renal 106% | UO-31 renal 71.7% | TK-10 renal 110% | ACHN renal 105% | CAKI-1 renal 84% | A498 renal 116% | CCRF-CEM leukemia 87% | RPMI-8226 leukemia 77.7% | OVCAR-8 ovarian 103% | OVCAR-5 ovarian 111% | OVCAR-4 ovarian 93.4% | SK-OV-3 ovarian 91.9% | IGROV1 ovarian 107% | OVCAR-3 ovarian 125% | HS 578T breast 109% | NCI/ADR-RES ovarian 94.3%

COc1ccc2[nH]c(O)c(N=NC(=O)COc3ccc(NC(=O)Nc4ccc(Cl)cc4)cc3)c2c1
inactive: EKVX NSCLC 84.8% | SN12C renal 15.9% | UO-31 renal 90.3% | TK-10 renal 106% | ACHN renal 100% | CAKI-1 renal 99.7% | A498 renal 135% | RPMI-8226 leukemia 32.1% | OVCAR-5 ovarian 48% | SK-OV-3 ovarian 49.6% | IGROV1 ovarian 68.8% | HS 578T breast 22.8% | NCI/ADR-RES ovarian 102%
active: SK-MEL-2 melanoma -8.16% | CCRF-CEM leukemia 8.83% | OVCAR-8 ovarian -28.6% | OVCAR-4 ovarian -21.6% | OVCAR-3 ovarian -30.6%

COc1cc2c(c(OC)c1OC)C(=O)CC(c1cccc(NC(=O)c3cccc(N)c3)c1)O2 (stereo not given)
inactive: SK-MEL-2 melanoma 85.2% | EKVX NSCLC 91.9% | SN12C renal 74.3% | UO-31 renal 58.6% | TK-10 renal 118% | ACHN renal 84.6% | CAKI-1 renal 65.9% | A498 renal 98.8% | CCRF-CEM leukemia 49.4% | RPMI-8226 leukemia 57.4% | OVCAR-8 ovarian 55% | OVCAR-5 ovarian 123% | OVCAR-4 ovarian 64.1% | SK-OV-3 ovarian 107% | IGROV1 ovarian 86.7% | OVCAR-3 ovarian 80.9% | HS 578T breast 90.3%

CCN1CCN(c2ccc(NC(=O)Nc3ccc4c(c3F)CCN4c3ccnc(C(=O)NC)c3)cc2C(F)(F)F)CC1
active: EKVX NSCLC -76.9% | CAKI-1 renal -87.9% | CCRF-CEM leukemia -42.3% | RPMI-8226 leukemia -40.2% | OVCAR-8 ovarian -75.4% | OVCAR-4 ovarian -89.6% | OVCAR-3 ovarian -85.6% | NCI/ADR-RES ovarian -67.6%
inactive: SK-MEL-2 melanoma 99.6% | SN12C renal 104% | UO-31 renal 85.3% | TK-10 renal 118% | ACHN renal 54.9% | A498 renal 142% | OVCAR-5 ovarian 57.5% | SK-OV-3 ovarian 103% | IGROV1 ovarian 113% | HS 578T breast 68.3%

CN(C)c1cccc2c(S(=O)(=O)Nc3cccc(-c4csc(NC(=O)CCCCCN5CCN(c6cc7c(cc6F)C(=O)N(C6CCC(=O)NC6=O)C7=O)CC5)n4)c3)cccc12 (stereo not given)
inactive: SK-MEL-2 melanoma 108% | EKVX NSCLC 80.8% | SN12C renal 85.8% | UO-31 renal 70% | TK-10 renal 97.4% | ACHN renal 97.8% | CAKI-1 renal 79.4% | A498 renal 95.7% | CCRF-CEM leukemia 66.3% | RPMI-8226 leukemia 50.7% | OVCAR-8 ovarian 94.6% | OVCAR-5 ovarian 105% | OVCAR-4 ovarian 66.6% | SK-OV-3 ovarian 86.9% | IGROV1 ovarian 96.3% | OVCAR-3 ovarian 99.8% | HS 578T breast 70.4% | NCI/ADR-RES ovarian 98.4%
